# Compounds without any hit were thinned out: in the full panel of roughly 79,000, 15% have a hit. Unmarked numbers belong to inactive results. Activity calls are given as the source filed them. No stated cut-off is given here; in the data, active means growth inhibition above about 70%; inactive means the rest.
# Columns and labels:
# [1] = NCI Yeast Anticancer Drug Screen. Data for the rad52 strain (AID 147);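 further: 0% = growth of vehicle-treated control cultures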; details: S. cerevisiae rad52 mutant growth inhibition, hits give high values
# In short: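 Screen used a yeast mutant impaired in DNA repair. After compound exposure, growth was measured. Values reflect inhibition compared with vehicle-treated cells.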
# [2] = NCI Yeast Anticancer Drug Screen. Data for the wt1 strain (AID 149);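 further: 0% = growth of vehicle-treated wt1 cultures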; details: S. cerevisiae wt1 strain (SPY 50644) growth inhibition, hits give high values
# In short: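 Each compound is tested on wt1 yeast and the loss of growth versus vehicle gives the inhibition value.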
# [3] = NCI Yeast Anticancer Drug Screen. Data for the rad50EPP+ strain (AID 151);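 further: 0% = growth of vehicle-treated control cultures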; details: S. cerevisiae rad50 mutant strain, hits give high values
# In short: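 Exposing the rad50EPP+ strain to each compound, growth was compared with vehicle-only cultures to give inhibition.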
# [4] = NCI Yeast Anticancer Drug Screen. Data for the mgt1 strain (AID 153); details: S. cerevisiae mgt1 mutant growth inhibition, hits give high values
# In short: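 Genetically defined yeast (mgt1) treated with compound; inhibition of growth expressed against vehicle-treated controls.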
# [5] = NCI Yeast Anticancer Drug Screen. Data for the rad50 strain (AID 155);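 further: 0% = growth of vehicle-only cultures of the same strain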; details: S. cerevisiae rad50 strain growth inhibition, hits give high values
# In short: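 Vehicle-treated cultures provide the reference for the growth inhibition reported for compound-exposed, repair-deficient yeast.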
# [6] = NCI Yeast Anticancer Drug Screen. Data for the mec2-1 strain (AID 157); details: S. cerevisiae mec2-1 strain, hits give high values
# In short: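 Readout is yeast growth inhibition, normalised to vehicle-treated controls, in the mec2-1 strain exposed to compound.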
# [7] = NCI Yeast Anticancer Drug Screen. Data for the rad14 strain (AID 159);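 further: 0% = growth of vehicle-treated control cultures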; details: S. cerevisiae rad14 strain growth inhibition, hits give high values
# In short: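 Inhibition of growth is reported for a repair-deficient yeast mutant following compound treatment, calculated relative to cultures that received vehicle.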
# [8] = NCI Yeast Anticancer Drug Screen. Data for the sgs1 mgt1 strain (AID 161);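 further: 0% = growth of cultures given vehicle only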; details: S. cerevisiae sgs1 mgt1 strain, hits give high values
# In short: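 Percent growth inhibition was derived by comparing compound-exposed mutant yeast with vehicle-exposed cultures. The strain carries alterations in DNA damage repair.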
# [9] = NCI Yeast Anticancer Drug Screen. Data for the CLN2oe strain (AID 163);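 further: 0% = growth of vehicle-only control cultures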; details: S. cerevisiae CLN2oe strain, hits give high values
# In short: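 Values reflect how much compound exposure reduced yeast growth, referenced to vehicle-exposed cells. Assay organism is a strain with a defined genetic change affecting cell-cycle control.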
# [10] = NCI Yeast Anticancer Drug Screen. Data for the cln2 rad14 strain (AID 165);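 further: 0% = growth equal to vehicle treated cultures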; details: S. cerevisiae cln2 rad14 strain, hits give high values
# In short: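 Relative to vehicle controls, growth inhibition of compound-treated cln2 rad14 yeast was recorded.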
# [11] = NCI Yeast Anticancer Drug Screen. Data for the bub3 strain (AID 167); details: S. cerevisiae bub3 mutant strain, hits give high values
# In short: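 Mutant yeast screening strain plus compound; vehicle-treated cultures serve as the 0% inhibition reference.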
# [12] = NCI Yeast Anticancer Drug Screen. Data for the wt2 strain (AID 169); details: S. cerevisiae wt2 strain growth inhibition, hits give high values
# In short: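 Values express reduction in yeast growth under compound treatment, referenced to vehicle-treated cells.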
# [13] = NCI Yeast Anticancer Drug Screen. Data for the mlh1 strain (AID 171);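 further: 0% = growth of vehicle-treated control cultures of the same strain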; details: S. cerevisiae mlh1 strain growth inhibition, hits give high values
# In short: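 Steps: expose the defined-mutant yeast strain to compound; expose a parallel culture to vehicle; measure growth; express compound effect as inhibition relative to the vehicle culture.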
# [14] = NCI Yeast Anticancer Drug Screen. Data for the sgs1 strain (AID 173);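 further: 0% = growth of vehicle-only control cultures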; details: S. cerevisiae sgs1 mutant, hits give high values
# In short: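 Treat defined-mutant yeast with compound; measure growth; calculate inhibition relative to vehicle-treated cells.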
# [15] = NCI Yeast Anticancer Drug Screen. Data for the mlh1 rad18 strain (AID 175); details: S. cerevisiae mlh1 rad18 strain growth inhibition, hits give high values
# In short: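 Test agents were incubated with a yeast strain of defined genotype (DNA damage repair defect). Inhibition of growth was derived by comparison with vehicle-exposed cultures.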
# [16] = NCI Yeast Anticancer Drug Screen. Data for the rad18 strain (AID 177); details: S. cerevisiae rad18 mutant growth inhibition, hits give high values
# In short: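 A genetically defined yeast mutant impaired in DNA damage repair was treated with test compounds, then its growth was measured against cultures receiving vehicle alone.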
# [17] = at 5.0 µM (retest, dose inferred, filed as 0.5)
# [18] = at 50.0 µM (retest, dose inferred, filed as 5.0)
structure (smiles),measurement,setting,value
COCCOC(=O)CCn1cc(F)c(=O)[nH]c1=O,growth inhibition,[1]; at 1.2 µM,-1%
same,growth inhibition,[1]; at 3.7 µM,-1%
same,growth inhibition,[1]; at 11.0 µM,11%
same,growth inhibition,[1]; at 33.0 µM,31%
same,growth inhibition,[1]; at 100.0 µM,62%
same,growth inhibition,[2]; at 1.2 µM,0%
same,growth inhibition,[2]; at 3.7 µM,3%
same,growth inhibition,[2]; at 11.0 µM,7%
same,growth inhibition,[2]; at 33.0 µM,12%
same,growth inhibition,[2]; at 100.0 µM,23%
same,growth inhibition,[3]; at 1.2 µM,-3%
same,growth inhibition,[3]; at 3.7 µM,3%
same,growth inhibition,[3]; at 11.0 µM,27%
same,growth inhibition,[3]; at 33.0 µM,67%
same,growth inhibition,[3]; at 100.0 µM,85% (active)
same,growth inhibition,[4]; at 1.2 µM,-1%
same,growth inhibition,[4]; at 3.7 µM,7%
same,growth inhibition,[4]; at 11.0 µM,16%
same,growth inhibition,[4]; at 33.0 µM,48%
same,growth inhibition,[4]; at 100.0 µM,80% (active)
same,growth inhibition,[5]; at 1.2 µM,-5%
same,growth inhibition,[5]; at 3.7 µM,-11%
same,growth inhibition,[5]; [17],24%
same,growth inhibition,[5]; at 11.0 µM,0%
same,growth inhibition,[5]; at 33.0 µM,34%
same,growth inhibition,[5]; [18],70% (active)
same,growth inhibition,[5]; at 50.0 µM,64.1%
same,growth inhibition,[5]; at 100.0 µM,61%
same,growth inhibition,[6]; at 1.2 µM,-1%
same,growth inhibition,[6]; at 3.7 µM,3%
same,growth inhibition,[6]; [17],5%
same,growth inhibition,[6]; at 11.0 µM,13%
same,growth inhibition,[6]; at 33.0 µM,48%
same,growth inhibition,[6]; [18],78% (active)
same,growth inhibition,[6]; at 50.0 µM,83.5% (active)
same,growth inhibition,[6]; at 100.0 µM,83% (active)
same,growth inhibition,[7]; at 1.2 µM,-3%
same,growth inhibition,[7]; at 3.7 µM,0%
same,growth inhibition,[7]; at 11.0 µM,7%
same,growth inhibition,[7]; at 33.0 µM,14%
same,growth inhibition,[7]; at 100.0 µM,34%
same,growth inhibition,[8]; [17],27%
same,growth inhibition,[8]; [18],82% (active)
same,growth inhibition,[8]; at 50.0 µM,91.7% (active)
same,growth inhibition,[9]; at 1.2 µM,0%
same,growth inhibition,[9]; at 3.7 µM,4%
same,growth inhibition,[9]; at 11.0 µM,6%
same,growth inhibition,[9]; at 33.0 µM,15%
same,growth inhibition,[9]; at 100.0 µM,19%
same,growth inhibition,[10]; [17],22%
same,growth inhibition,[10]; [18],40%
same,growth inhibition,[10]; at 50.0 µM,36.8%
same,growth inhibition,[11]; at 1.2 µM,0%
same,growth inhibition,[11]; at 3.7 µM,3%
same,growth inhibition,[11]; [17],-8%
same,growth inhibition,[11]; at 11.0 µM,7%
same,growth inhibition,[11]; at 33.0 µM,5%
same,growth inhibition,[11]; [18],11%
same,growth inhibition,[11]; at 50.0 µM,17.8%
same,growth inhibition,[11]; at 100.0 µM,17%
same,growth inhibition,[12]; at 1.2 µM,-1%
same,growth inhibition,[12]; at 3.7 µM,2%
same,growth inhibition,[12]; at 11.0 µM,14%
same,growth inhibition,[12]; at 33.0 µM,48%
same,growth inhibition,[12]; at 100.0 µM,76% (active)
same,growth inhibition,[13]; at 1.2 µM,3%
same,growth inhibition,[13]; at 3.7 µM,9%
same,growth inhibition,[13]; at 11.0 µM,18%
same,growth inhibition,[13]; at 33.0 µM,53%
same,growth inhibition,[13]; at 100.0 µM,77% (active)
same,growth inhibition,[14]; at 1.2 µM,1%
same,growth inhibition,[14]; at 3.7 µM,12%
same,growth inhibition,[14]; at 11.0 µM,36%
same,growth inhibition,[14]; at 33.0 µM,76% (active)
same,growth inhibition,[14]; at 100.0 µM,88% (active)
same,growth inhibition,[15]; [17],13%
same,growth inhibition,[15]; [18],51%
same,growth inhibition,[15]; at 50.0 µM,62.9%
same,growth inhibition,[16]; at 1.2 µM,1%
same,growth inhibition,[16]; at 3.7 µM,6%
same,growth inhibition,[16]; at 11.0 µM,15%
same,growth inhibition,[16]; at 33.0 µM,32%
same,growth inhibition,[16]; at 100.0 µM,56%
Cc1nc(-[n+]2nc(-c3ccncc3)nn2-c2ccccc2)sc1C,growth inhibition,[1]; at 1.2 µM,-2%
same,growth inhibition,[1]; at 3.7 µM,-2%
same,growth inhibition,[1]; at 11.0 µM,0%
same,growth inhibition,[1]; at 33.0 µM,38%
same,growth inhibition,[1]; at 100.0 µM,5%
same,growth inhibition,[2]; at 1.2 µM,-1%
same,growth inhibition,[2]; at 3.7 µM,-2%
same,growth inhibition,[2]; at 11.0 µM,-14%
same,growth inhibition,[2]; at 33.0 µM,9%
same,growth inhibition,[2]; at 100.0 µM,-11%
same,growth inhibition,[3]; at 1.2 µM,3%
same,growth inhibition,[3]; at 3.7 µM,16%
same,growth inhibition,[3]; at 11.0 µM,41%
same,growth inhibition,[3]; at 33.0 µM,44%
same,growth inhibition,[3]; at 100.0 µM,36%
same,growth inhibition,[4]; at 1.2 µM,-4%
same,growth inhibition,[4]; at 3.7 µM,-5%
same,growth inhibition,[4]; at 11.0 µM,8%
same,growth inhibition,[4]; at 33.0 µM,54%
same,growth inhibition,[4]; at 100.0 µM,78% (active)
same,growth inhibition,[5]; at 1.2 µM,-3%
same,growth inhibition,[5]; at 3.7 µM,-46%
same,growth inhibition,[5]; [17],1%
same,growth inhibition,[5]; at 11.0 µM,3%
same,growth inhibition,[5]; at 33.0 µM,48%
same,growth inhibition,[5]; [18],21%
same,growth inhibition,[5]; at 50.0 µM,66.2%
same,growth inhibition,[5]; at 100.0 µM,58%
same,growth inhibition,[6]; at 1.2 µM,-1%
same,growth inhibition,[6]; at 3.7 µM,-2%
same,growth inhibition,[6]; [17],0%
same,growth inhibition,[6]; at 11.0 µM,-3%
same,growth inhibition,[6]; at 33.0 µM,33%
same,growth inhibition,[6]; [18],-28%
same,growth inhibition,[6]; at 50.0 µM,78.5% (active)
same,growth inhibition,[6]; at 100.0 µM,39%
same,growth inhibition,[7]; at 1.2 µM,-2%
same,growth inhibition,[7]; at 3.7 µM,-3%
same,growth inhibition,[7]; at 11.0 µM,-7%
same,growth inhibition,[7]; at 33.0 µM,8%
same,growth inhibition,[7]; at 100.0 µM,1%
same,growth inhibition,[8]; [17],7%
same,growth inhibition,[8]; [18],76% (active)
same,growth inhibition,[8]; at 50.0 µM,74.8% (active)
same,growth inhibition,[9]; at 1.2 µM,-4%
same,growth inhibition,[9]; at 3.7 µM,-3%
same,growth inhibition,[9]; at 11.0 µM,-6%
same,growth inhibition,[9]; at 33.0 µM,25%
same,growth inhibition,[9]; at 100.0 µM,14%
same,growth inhibition,[10]; [17],0%
same,growth inhibition,[10]; [18],11%
same,growth inhibition,[10]; at 50.0 µM,63.9%
same,growth inhibition,[11]; at 1.2 µM,-1%
same,growth inhibition,[11]; at 3.7 µM,-5%
same,growth inhibition,[11]; [17],-45%
same,growth inhibition,[11]; at 11.0 µM,-5%
same,growth inhibition,[11]; at 33.0 µM,38%
same,growth inhibition,[11]; [18],60%
same,growth inhibition,[11]; at 50.0 µM,48%
same,growth inhibition,[11]; at 100.0 µM,18%
same,growth inhibition,[12]; at 1.2 µM,-2%
same,growth inhibition,[12]; at 3.7 µM,2%
same,growth inhibition,[12]; at 11.0 µM,18%
same,growth inhibition,[12]; at 33.0 µM,50%
same,growth inhibition,[12]; at 100.0 µM,72% (active)
same,growth inhibition,[13]; at 1.2 µM,-2%
same,growth inhibition,[13]; at 3.7 µM,-5%
same,growth inhibition,[13]; at 11.0 µM,7%
same,growth inhibition,[13]; at 33.0 µM,58%
same,growth inhibition,[13]; at 100.0 µM,72% (active)
same,growth inhibition,[14]; at 1.2 µM,-2%
same,growth inhibition,[14]; at 3.7 µM,7%
same,growth inhibition,[14]; at 11.0 µM,45%
same,growth inhibition,[14]; at 33.0 µM,69%
same,growth inhibition,[14]; at 100.0 µM,77% (active)
same,growth inhibition,[15]; [17],3%
same,growth inhibition,[15]; [18],48%
same,growth inhibition,[15]; at 50.0 µM,76.2% (active)
same,growth inhibition,[16]; at 1.2 µM,1%
same,growth inhibition,[16]; at 3.7 µM,3%
same,growth inhibition,[16]; at 11.0 µM,7%
same,growth inhibition,[16]; at 33.0 µM,46%
same,growth inhibition,[16]; at 100.0 µM,45%

# Reference: PubChem BioAssay (NCI)
